Experimental data: paper PMC7862700, “An all-to-all approach to the identification of sequence-specific readers for epigenetic DNA modifications on cytosine”

Legend:
Test in all cases: DAPPL (digital affinity profiling via proximity ligation, sequencing); 10 mM Tris-HCl pH 7.5, 50 mM NaCl, 1 mM DTT, 4% glycerol, room temperature, 30 min; GST-TFs on glutathione beads, 16-mer random dsDNA library, 0.1% formaldehyde crosslink after washing; high values mean tight binding
Settings in all cases: protein: recombinant; tags: N-terminal GST; dsDNA, one strand shown
[1] = biological target: T1, ELK1 (Homo sapiens, UniProt P19419 1-428)
T1 sequence: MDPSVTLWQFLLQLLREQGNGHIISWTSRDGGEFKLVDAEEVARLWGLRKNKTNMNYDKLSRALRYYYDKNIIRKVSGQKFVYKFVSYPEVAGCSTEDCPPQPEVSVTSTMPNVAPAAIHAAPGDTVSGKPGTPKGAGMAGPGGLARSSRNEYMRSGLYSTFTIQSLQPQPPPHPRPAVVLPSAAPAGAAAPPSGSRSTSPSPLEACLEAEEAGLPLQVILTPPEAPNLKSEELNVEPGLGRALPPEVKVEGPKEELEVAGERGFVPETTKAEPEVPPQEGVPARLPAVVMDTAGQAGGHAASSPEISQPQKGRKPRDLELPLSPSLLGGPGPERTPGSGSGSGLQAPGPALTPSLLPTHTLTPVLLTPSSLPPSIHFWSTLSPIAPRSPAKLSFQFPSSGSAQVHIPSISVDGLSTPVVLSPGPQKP
Method in brief: (§1)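 Binding signal is each hexamer's read frequency for a factor divided by its frequency in the tag-only sample. The factors were GST-fused human transcription factors from yeast, captured on glutathione beads, DNA-barcoded and pooled with that sample. Pools were incubated with 200 nmole of a random double-stranded 16-mer DNA library in Tris/NaCl/DTT/glycerol buffer at room temperature for 30 min, then washed, crosslinked with 0.1% formaldehyde, proximity-ligated with BsaI/T4 ligase (1 h, 37 °C), PCR-amplified and sequenced on an Illumina NextSeq500.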

[2] = biological target: T2, GABPA (Homo sapiens, UniProt Q06546 1-454)
T2 sequence: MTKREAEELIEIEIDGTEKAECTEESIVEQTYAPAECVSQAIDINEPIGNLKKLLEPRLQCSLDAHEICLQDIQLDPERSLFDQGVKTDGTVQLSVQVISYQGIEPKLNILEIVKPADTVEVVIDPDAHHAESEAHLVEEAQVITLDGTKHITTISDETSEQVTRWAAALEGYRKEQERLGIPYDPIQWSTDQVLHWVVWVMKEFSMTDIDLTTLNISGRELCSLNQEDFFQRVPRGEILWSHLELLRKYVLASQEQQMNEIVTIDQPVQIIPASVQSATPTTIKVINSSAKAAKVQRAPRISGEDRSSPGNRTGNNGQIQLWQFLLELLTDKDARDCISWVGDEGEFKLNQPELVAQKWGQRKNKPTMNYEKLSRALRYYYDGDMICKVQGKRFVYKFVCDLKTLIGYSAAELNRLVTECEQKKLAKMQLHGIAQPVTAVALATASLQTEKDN
Method in brief: as §1

[3] = biological target: T3, ERG (Homo sapiens, UniProt P11308 1-479)
T3 sequence: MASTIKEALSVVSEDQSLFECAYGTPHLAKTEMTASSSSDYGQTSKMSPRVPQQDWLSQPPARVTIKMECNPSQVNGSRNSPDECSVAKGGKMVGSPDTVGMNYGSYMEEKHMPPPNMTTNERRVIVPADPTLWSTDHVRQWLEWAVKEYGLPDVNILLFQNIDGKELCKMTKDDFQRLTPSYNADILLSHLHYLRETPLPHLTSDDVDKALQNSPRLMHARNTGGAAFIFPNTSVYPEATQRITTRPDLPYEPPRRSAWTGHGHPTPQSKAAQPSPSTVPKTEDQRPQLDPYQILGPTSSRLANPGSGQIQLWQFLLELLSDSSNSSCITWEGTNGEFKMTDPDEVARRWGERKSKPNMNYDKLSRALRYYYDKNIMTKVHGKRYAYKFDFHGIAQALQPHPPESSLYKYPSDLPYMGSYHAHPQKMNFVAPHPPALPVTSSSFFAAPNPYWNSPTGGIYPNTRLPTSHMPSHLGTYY
Method in brief: as §1

[4] = biological target: ELF1 (Homo sapiens, UniProt P32519 1-619)
Method in brief: as §1

[5] = biological target: T4, EHF (Homo sapiens, UniProt Q9NZC4 1-300)
T4 sequence: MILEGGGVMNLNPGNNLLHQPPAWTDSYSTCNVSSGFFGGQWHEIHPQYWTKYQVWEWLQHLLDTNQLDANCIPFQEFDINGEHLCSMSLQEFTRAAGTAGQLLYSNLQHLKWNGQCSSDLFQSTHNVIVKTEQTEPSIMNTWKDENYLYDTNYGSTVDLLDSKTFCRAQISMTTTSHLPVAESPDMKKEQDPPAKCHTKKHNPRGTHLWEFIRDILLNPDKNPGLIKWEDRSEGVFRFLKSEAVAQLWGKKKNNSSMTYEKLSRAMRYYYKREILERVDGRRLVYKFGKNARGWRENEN
Method in brief: as §1

[6] = biological target: SPI1 (Homo sapiens, UniProt P17947 1-270)
Method in brief: as §1

[7] = biological target: SPIB (Homo sapiens, UniProt Q01892 1-262)
Method in brief: as §1

[8] = biological target: T5, FEV (Homo sapiens, UniProt Q99581 1-238)
T5 sequence: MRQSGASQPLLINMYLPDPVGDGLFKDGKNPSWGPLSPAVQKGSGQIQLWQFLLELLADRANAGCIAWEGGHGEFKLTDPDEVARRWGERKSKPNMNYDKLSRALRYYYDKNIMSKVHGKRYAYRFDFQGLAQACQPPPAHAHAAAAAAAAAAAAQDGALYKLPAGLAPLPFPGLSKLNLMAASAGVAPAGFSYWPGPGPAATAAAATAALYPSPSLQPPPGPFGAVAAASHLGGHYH
Method in brief: as §1

[9] = biological target: ETV5 (Homo sapiens, UniProt P41161 1-510)
Method in brief: as §1

[10] = biological target: ELF4 (Homo sapiens, UniProt Q99607 1-663)
Method in brief: as §1

[11] = biological target: T6, ELK4 (Homo sapiens, UniProt P28324-2 1-405)
T6 sequence: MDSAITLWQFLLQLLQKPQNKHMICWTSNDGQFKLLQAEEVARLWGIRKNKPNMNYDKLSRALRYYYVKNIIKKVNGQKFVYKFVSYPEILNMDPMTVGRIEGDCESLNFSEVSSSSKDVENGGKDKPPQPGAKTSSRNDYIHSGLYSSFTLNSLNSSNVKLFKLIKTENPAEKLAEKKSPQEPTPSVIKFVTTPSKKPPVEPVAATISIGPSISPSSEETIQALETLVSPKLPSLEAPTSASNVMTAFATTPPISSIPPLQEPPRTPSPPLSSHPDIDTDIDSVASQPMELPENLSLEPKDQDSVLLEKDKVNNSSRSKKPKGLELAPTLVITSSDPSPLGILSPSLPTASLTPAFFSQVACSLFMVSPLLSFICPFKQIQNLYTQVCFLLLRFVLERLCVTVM
Method in brief: as §1

[12] = biological target: T7, ELF3 (Homo sapiens, UniProt P78545 1-371)
T7 sequence: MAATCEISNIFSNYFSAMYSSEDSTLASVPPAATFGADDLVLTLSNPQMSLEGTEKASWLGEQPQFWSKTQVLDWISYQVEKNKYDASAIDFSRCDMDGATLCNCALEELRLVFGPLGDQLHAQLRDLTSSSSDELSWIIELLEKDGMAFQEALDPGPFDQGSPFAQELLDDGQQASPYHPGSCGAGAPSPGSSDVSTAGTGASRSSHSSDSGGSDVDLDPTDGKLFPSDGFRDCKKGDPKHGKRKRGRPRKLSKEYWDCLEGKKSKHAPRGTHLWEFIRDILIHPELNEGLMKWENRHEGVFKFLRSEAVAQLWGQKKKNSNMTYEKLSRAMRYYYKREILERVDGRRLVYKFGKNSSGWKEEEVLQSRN
Method in brief: as §1

[13] = biological target: ETV1 (Homo sapiens, UniProt P50549 1-477)
Method in brief: as §1

[14] = biological target: T8, ERF (Homo sapiens, UniProt P50548 1-548)
T8 sequence: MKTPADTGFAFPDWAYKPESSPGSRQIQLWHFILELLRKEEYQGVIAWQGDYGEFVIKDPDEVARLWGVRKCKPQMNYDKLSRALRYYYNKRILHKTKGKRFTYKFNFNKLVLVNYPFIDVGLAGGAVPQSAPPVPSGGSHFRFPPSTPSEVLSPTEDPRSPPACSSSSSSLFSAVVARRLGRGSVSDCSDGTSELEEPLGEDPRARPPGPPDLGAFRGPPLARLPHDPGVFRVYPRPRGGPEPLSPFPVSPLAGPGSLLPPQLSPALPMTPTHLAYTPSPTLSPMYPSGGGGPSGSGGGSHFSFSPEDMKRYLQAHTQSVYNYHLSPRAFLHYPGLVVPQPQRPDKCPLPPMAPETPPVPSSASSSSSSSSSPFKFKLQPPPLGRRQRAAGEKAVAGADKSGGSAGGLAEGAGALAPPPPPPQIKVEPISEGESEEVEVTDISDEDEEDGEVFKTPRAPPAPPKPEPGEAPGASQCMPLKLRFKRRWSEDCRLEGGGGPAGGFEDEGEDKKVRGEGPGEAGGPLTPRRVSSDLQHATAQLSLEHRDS
Method in brief: as §1

[15] = biological target: T9, ETV3L (Homo sapiens, UniProt Q6ZN32 1-361)
T9 sequence: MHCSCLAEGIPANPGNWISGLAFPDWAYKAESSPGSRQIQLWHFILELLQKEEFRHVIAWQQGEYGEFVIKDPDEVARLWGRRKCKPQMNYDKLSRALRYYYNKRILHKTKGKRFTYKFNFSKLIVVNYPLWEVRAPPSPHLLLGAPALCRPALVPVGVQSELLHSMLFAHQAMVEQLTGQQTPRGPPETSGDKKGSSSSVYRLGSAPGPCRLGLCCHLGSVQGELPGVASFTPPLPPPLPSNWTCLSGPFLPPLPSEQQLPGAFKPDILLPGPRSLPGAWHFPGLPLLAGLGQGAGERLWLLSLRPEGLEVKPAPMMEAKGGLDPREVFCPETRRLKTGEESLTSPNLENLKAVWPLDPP
Method in brief: as §1

[16] = biological target: T10, ETS2 (Homo sapiens, UniProt P15036 1-469)
T10 sequence: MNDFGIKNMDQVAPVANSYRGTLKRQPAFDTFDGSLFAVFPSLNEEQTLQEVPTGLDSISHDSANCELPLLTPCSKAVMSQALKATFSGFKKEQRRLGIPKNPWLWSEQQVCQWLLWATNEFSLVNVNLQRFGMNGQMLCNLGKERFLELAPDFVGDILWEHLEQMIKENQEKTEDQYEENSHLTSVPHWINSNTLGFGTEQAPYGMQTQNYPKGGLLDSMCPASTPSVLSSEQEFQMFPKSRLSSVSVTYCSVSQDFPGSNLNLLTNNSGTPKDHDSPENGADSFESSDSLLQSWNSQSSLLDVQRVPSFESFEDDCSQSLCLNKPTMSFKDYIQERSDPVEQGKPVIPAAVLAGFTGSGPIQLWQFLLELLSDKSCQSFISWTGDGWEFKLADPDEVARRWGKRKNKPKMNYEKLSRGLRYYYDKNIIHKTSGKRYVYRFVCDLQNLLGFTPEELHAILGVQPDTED
Method in brief: as §1

[17] = biological target: T11, SPDEF (Homo sapiens, UniProt O95238 1-335)
T11 sequence: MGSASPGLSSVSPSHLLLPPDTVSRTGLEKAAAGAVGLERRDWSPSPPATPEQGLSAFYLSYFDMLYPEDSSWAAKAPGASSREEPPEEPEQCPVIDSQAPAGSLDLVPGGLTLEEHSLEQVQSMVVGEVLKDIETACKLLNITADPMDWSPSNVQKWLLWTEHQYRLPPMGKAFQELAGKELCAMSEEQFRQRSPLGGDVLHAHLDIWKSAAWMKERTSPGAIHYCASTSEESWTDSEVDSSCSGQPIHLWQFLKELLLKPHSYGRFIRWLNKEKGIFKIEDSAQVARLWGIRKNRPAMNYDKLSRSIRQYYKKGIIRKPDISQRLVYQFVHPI
Method in brief: as §1

[18] = biological target: T12, ETV3 (Homo sapiens, UniProt P41162-2 1-143)
T12 sequence: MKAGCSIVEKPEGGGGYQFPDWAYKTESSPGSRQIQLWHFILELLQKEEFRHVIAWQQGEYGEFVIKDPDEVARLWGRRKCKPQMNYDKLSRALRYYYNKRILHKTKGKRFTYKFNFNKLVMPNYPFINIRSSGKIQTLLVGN
Method in brief: as §1

[19] = biological target: ETV6 (Homo sapiens, UniProt P41212 1-452)
Method in brief: as §1

ELF1, sequence (P32519 whole entry): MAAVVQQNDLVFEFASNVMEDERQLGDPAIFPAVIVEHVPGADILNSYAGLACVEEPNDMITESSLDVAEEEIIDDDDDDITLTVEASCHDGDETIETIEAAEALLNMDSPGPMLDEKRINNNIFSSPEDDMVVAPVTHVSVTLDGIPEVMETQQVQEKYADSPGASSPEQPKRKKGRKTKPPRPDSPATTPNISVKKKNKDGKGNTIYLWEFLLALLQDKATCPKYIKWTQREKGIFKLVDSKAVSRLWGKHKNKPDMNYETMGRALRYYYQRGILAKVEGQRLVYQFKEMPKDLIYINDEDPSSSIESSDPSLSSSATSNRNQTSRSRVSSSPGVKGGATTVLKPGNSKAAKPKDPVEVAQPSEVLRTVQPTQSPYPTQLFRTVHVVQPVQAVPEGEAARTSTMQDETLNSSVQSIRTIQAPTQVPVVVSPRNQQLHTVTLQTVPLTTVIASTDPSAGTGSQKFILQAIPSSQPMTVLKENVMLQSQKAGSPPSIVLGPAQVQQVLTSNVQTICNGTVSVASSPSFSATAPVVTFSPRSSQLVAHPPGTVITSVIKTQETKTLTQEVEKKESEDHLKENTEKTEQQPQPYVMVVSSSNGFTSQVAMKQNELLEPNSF
ETV5, sequence (P41161 whole entry): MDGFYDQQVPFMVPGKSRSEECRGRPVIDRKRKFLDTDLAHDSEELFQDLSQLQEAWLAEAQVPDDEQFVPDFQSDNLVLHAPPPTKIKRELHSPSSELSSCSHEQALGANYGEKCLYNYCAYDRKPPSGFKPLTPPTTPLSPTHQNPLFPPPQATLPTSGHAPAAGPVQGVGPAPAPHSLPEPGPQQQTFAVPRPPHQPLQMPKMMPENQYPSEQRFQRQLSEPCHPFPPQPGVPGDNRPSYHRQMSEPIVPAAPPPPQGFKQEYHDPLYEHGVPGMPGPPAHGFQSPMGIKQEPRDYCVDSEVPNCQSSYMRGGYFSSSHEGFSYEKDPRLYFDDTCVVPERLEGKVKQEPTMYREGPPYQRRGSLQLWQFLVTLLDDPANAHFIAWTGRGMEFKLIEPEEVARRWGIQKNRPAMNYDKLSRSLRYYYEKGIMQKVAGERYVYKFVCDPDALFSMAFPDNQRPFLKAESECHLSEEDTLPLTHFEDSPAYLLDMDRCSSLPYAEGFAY
ETV6, sequence (P41212 whole entry): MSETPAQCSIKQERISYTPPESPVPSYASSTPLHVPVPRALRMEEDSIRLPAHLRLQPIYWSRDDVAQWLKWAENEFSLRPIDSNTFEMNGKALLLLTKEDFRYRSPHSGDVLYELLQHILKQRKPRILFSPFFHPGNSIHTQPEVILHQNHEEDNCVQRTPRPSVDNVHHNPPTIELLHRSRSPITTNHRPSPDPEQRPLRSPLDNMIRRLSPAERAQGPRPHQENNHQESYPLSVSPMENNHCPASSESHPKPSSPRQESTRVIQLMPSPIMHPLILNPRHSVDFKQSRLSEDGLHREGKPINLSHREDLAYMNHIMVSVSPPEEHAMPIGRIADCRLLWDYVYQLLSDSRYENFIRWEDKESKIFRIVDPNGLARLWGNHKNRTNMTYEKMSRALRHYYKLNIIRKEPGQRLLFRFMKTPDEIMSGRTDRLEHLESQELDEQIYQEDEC
ELF4, sequence (Q99607 whole entry): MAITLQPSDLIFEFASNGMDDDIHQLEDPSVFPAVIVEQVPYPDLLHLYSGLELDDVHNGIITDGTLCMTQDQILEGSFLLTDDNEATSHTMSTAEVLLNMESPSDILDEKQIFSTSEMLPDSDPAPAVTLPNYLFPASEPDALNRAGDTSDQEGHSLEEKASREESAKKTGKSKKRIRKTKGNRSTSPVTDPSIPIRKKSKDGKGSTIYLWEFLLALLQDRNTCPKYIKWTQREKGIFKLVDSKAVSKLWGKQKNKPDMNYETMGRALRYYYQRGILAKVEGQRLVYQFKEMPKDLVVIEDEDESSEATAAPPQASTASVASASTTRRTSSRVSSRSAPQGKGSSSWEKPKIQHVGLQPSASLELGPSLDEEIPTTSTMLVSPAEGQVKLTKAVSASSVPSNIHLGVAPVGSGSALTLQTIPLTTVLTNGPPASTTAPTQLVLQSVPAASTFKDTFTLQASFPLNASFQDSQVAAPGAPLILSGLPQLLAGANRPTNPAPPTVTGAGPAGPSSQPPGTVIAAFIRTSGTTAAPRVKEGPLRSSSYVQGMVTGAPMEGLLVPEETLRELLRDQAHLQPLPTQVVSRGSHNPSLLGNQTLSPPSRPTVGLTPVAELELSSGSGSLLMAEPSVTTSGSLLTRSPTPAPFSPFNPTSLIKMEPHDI
ETV1, sequence (P50549 whole entry): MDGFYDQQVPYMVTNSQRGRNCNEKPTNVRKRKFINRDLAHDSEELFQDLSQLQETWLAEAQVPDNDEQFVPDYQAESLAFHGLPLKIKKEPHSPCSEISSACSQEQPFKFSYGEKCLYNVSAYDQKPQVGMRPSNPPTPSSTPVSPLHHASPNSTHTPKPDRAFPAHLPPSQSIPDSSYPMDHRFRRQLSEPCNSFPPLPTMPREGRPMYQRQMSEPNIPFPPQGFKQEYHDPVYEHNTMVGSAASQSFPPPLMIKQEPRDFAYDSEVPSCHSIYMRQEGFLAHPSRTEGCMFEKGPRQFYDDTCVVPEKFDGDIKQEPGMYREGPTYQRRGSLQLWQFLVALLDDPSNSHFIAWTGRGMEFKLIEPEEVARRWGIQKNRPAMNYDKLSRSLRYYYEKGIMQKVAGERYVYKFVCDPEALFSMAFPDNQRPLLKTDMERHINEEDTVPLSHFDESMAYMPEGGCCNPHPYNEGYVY
SPIB, sequence (Q01892 whole entry): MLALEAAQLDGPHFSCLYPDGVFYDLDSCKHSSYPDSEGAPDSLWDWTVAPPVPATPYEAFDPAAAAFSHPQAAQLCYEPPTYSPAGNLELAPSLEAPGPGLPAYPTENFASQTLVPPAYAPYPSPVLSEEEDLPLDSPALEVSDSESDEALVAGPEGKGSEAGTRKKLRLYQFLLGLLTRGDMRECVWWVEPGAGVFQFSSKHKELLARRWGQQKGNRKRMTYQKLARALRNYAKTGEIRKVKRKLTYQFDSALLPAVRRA

In the case of CAGCCC, the binding signal [1] is reported as 1.16 fold enrichment (6-mer frequency, TF over GST control), the binding signal [2] is reported as 1.06 fold enrichment (6-mer frequency, TF over GST control) and the binding signal [3] is reported as 1.18 fold enrichment (6-mer frequency, TF over GST control). For the same sequence, the binding signal [4] was 1.09 fold enrichment (6-mer frequency, TF over GST control), the binding signal [5] was 1.16 fold enrichment (6-mer frequency, TF over GST control) and the binding signal [6] was 1.03 fold enrichment (6-mer frequency, TF over GST control). For the same sequence, the binding signal [7] was 1.09 fold enrichment (6-mer frequency, TF over GST control), the binding signal [8] was 1.13 fold enrichment (6-mer frequency, TF over GST control) and the binding signal [9] was 1.07 fold enrichment (6-mer frequency, TF over GST control). For the same sequence, the binding signal [10] was 1.06 fold enrichment (6-mer frequency, TF over GST control), the binding signal [11] was 1.19 fold enrichment (6-mer frequency, TF over GST control) and the binding signal [12] was 1.35 fold enrichment (6-mer frequency, TF over GST control). For the same sequence, the binding signal [13] was 1.01 fold enrichment (6-mer frequency, TF over GST control), the binding signal [14] was 1.08 fold enrichment (6-mer frequency, TF over GST control) and the binding signal [15] was 1.07 fold enrichment (6-mer frequency, TF over GST control). For the same sequence, the binding signal [16] was 1.13 fold enrichment (6-mer frequency, TF over GST control), the binding signal [17] was 1.02 fold enrichment (6-mer frequency, TF over GST control) and the binding signal [18] was 1.05 fold enrichment (6-mer frequency, TF over GST control). For the same sequence, the binding signal [19] was 1.12 fold enrichment (6-mer frequency, TF over GST control).
